Measurements from PubChem BioAssay AID1159580 (chemical genetic matrix, 2015).
About 2,000 (36%) of roughly 5,500 compounds were called active. Roughly 18% stayed inconclusive and do not appear here. No stated cut-off is given here; in the data, active means normalized growth mostly below about 0.91 (no sharp cut-off); inconclusive means no clear call, values can overlap the other calls; inactive means mostly above about 0.92. This is one part of the list.

Assay: chemical genetic growth profiling, strain panel (AID 1159580);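 further: tested at 20 µM; growth read once vehicle control cultures reached saturation at 30 °C; 1 = growth at the plate median or of vehicle wells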
Settings: growth OD

Measured: normalized growth

CC(=O)OCC(=O)[C@@]12OC3(CCCC3)O[C@@H]1CC1C3CCC4=CC(=O)C=C[C@]4(C)[C@@]3(F)[C@@H](O)C[C@@]12C (some centres not stated)
inactive: S. cerevisiae deletion strains, locus YJR075W, strain HOC1, stronger effect = lower value 1.01 | S. cerevisiae deletion strains, locus YKL009W, strain mrt4, stronger effect = lower value 0.967 | S. cerevisiae deletion strains, locus YKL068W, stronger effect = lower value 0.991 | S. cerevisiae deletion strains, locus YKL085W, strain MDH1 (second series), stronger effect = lower value 0.994 | S. cerevisiae deletion strains, locus YKL085W, strain MDH1, stronger effect = lower value 0.994 | S. cerevisiae deletion strains, locus YKL160W, strain elf1, stronger effect = lower value 1.01 | S. cerevisiae deletion strains, locus YKL190W, strain CNB1, stronger effect = lower value 0.997 | S. cerevisiae deletion strains, locus YKR001C, strain vps1, stronger effect = lower value 0.985 | S. cerevisiae deletion strains, locus YKR026C, strain gcn3, stronger effect = lower value 1.02 | S. cerevisiae deletion strains, locus YKR091W, strain srl3, stronger effect = lower value 1.01 | S. cerevisiae deletion strains, locus YLL001W, strain dnm1, stronger effect = lower value 1 | S. cerevisiae deletion strains, locus YLL026W, stronger effect = lower value 1.01 | S. cerevisiae deletion strains, locus YLL041C, strain sdh2, stronger effect = lower value 1.02 | S. cerevisiae deletion strains, locus YLR027C, strain aat2, stronger effect = lower value 1.01 | S. cerevisiae deletion strains, locus YLR039C, strain RIC1, stronger effect = lower value 0.94 | S. cerevisiae deletion strains, locus YLR058C, strain SHM2, stronger effect = lower value 1.01 | S. cerevisiae deletion strains, locus YLR102C, strain apc9, stronger effect = lower value 0.992 | S. cerevisiae deletion strains, locus YLR113W, strain HOG1, stronger effect = lower value 0.989 | S. cerevisiae deletion strains, locus YLR221C, strain rsa3, stronger effect = lower value 1.01 | S. cerevisiae deletion strains, locus YLR258W, strain gsy2, stronger effect = lower value 1.02 | S. cerevisiae deletion strains, locus YLR262C, strain YPT6 (second series), stronger effect = lower value 1 | S. cerevisiae deletion strains, locus YLR262C, strain YPT6, stronger effect = lower value 0.961 | S. cerevisiae deletion strains, locus YLR268W, strain sec22, stronger effect = lower value 0.958 | S. cerevisiae deletion strains, locus YLR320W, strain mms22, stronger effect = lower value 1.02 | S. cerevisiae deletion strains, locus YLR330W, strain CHS5, stronger effect = lower value 1.01 | S. cerevisiae deletion strains, locus YLR342W, strain FKS1 (second series), stronger effect = lower value 1.05 | S. cerevisiae deletion strains, locus YLR342W, strain FKS1, stronger effect = lower value 1.02 | S. cerevisiae deletion strains, locus YLR357W, strain rsc2, stronger effect = lower value 1.04 | S. cerevisiae deletion strains, locus YLR370C, strain arc18, stronger effect = lower value 1.02 | S. cerevisiae deletion strains, locus YLR371W, strain rom2, stronger effect = lower value 0.984 | S. cerevisiae deletion strains, locus YLR384C, strain iki3, stronger effect = lower value 1.01 | S. cerevisiae deletion strains, locus YLR418C, strain cdc73, stronger effect = lower value 0.944 | S. cerevisiae deletion strains, locus YML016C, strain PPZ1, stronger effect = lower value 1.02 | S. cerevisiae deletion strains, locus YML032C, strain rad52, stronger effect = lower value 0.968 | S. cerevisiae deletion strains, locus YML120C, strain ndi1, stronger effect = lower value 1.02 | S. cerevisiae deletion strains, locus YML124C, strain tub3, stronger effect = lower value 0.988 | S. cerevisiae deletion strains, locus YMR058W, strain fet3, stronger effect = lower value 1.02 | S. cerevisiae deletion strains, locus YMR078C, strain ctf18, stronger effect = lower value 1 | S. cerevisiae deletion strains, locus YMR125W, strain sto1, stronger effect = lower value 1.03 | S. cerevisiae deletion strains, locus YMR129W, stronger effect = lower value 1.02 | S. cerevisiae deletion strains, locus YMR205C, strain PFK2, stronger effect = lower value 1.02 | S. cerevisiae deletion strains, locus YMR223W, strain ubp8, stronger effect = lower value 1.01 | S. cerevisiae deletion strains, locus YMR231W, strain pep5, stronger effect = lower value 1.01 | S. cerevisiae deletion strains, locus YMR263W, strain SAP30, stronger effect = lower value 1.01 | S. cerevisiae deletion strains, locus YMR307W, strain GAS1, stronger effect = lower value 1.11 | S. cerevisiae deletion strains, locus YNL067W, strain RPL9B, stronger effect = lower value 1 | S. cerevisiae deletion strains, locus YNL071W, strain lat1, stronger effect = lower value 1.01 | S. cerevisiae deletion strains, locus YNL128W, strain TEP1, stronger effect = lower value 1.03 | S. cerevisiae deletion strains, locus YNL153C, strain GIM3, stronger effect = lower value 0.996 | S. cerevisiae deletion strains, locus YNL183C, strain NPR1, stronger effect = lower value 0.954 | S. cerevisiae deletion strains, locus YNL209W, strain ssb2, stronger effect = lower value 1.01 | S. cerevisiae deletion strains, locus YNL233W, strain BNI4, stronger effect = lower value 1.01 | S. cerevisiae deletion strains, locus YNL248C, strain rpa49, stronger effect = lower value 0.978 | S. cerevisiae deletion strains, locus YNL250W, strain rad50, stronger effect = lower value 0.994 | S. cerevisiae deletion strains, locus YNL271C, strain bni1, stronger effect = lower value 0.984 | S. cerevisiae deletion strains, locus YNL298W, strain CLA4, stronger effect = lower value 0.982 | S. cerevisiae deletion strains, locus YNL307C, strain MCK1, stronger effect = lower value 0.992 | S. cerevisiae deletion strains, locus YNL322C, strain KRE1 (second series), stronger effect = lower value 1.03 | S. cerevisiae deletion strains, locus YNL322C, strain KRE1, stronger effect = lower value 1.01 | S. cerevisiae deletion strains, locus YNR049C, strain mso1, stronger effect = lower value 1.03 | S. cerevisiae deletion strains, locus YNR052C, strain pop2, stronger effect = lower value 0.99 | S. cerevisiae deletion strains, locus YOL006C, strain TOP1, stronger effect = lower value 1.01 | S. cerevisiae deletion strains, locus YOL012C, strain htz1 0.599 | S. cerevisiae deletion strains, locus YOL147C, strain pex11, stronger effect = lower value 1 | S. cerevisiae deletion strains, locus YOR001W, strain rrp6, stronger effect = lower value 1.02 | S. cerevisiae deletion strains, locus YOR061W, strain CKA2, stronger effect = lower value 1.01 | S. cerevisiae deletion strains, locus YOR069W, strain VPS5, stronger effect = lower value 1.01 | S. cerevisiae deletion strains, locus YOR070C, strain gyp1, stronger effect = lower value 1.02 | S. cerevisiae deletion strains, locus YOR080W, strain dia2, stronger effect = lower value 1.04 | S. cerevisiae deletion strains, locus YOR083W, strain WHI5, stronger effect = lower value 0.998 | S. cerevisiae deletion strains, locus YOR106W, strain vam3, stronger effect = lower value 1.01 | S. cerevisiae deletion strains, locus YOR136W, strain idh2, stronger effect = lower value 0.981 | S. cerevisiae deletion strains, locus YOR144C, strain elg1, stronger effect = lower value 0.991 | S. cerevisiae deletion strains, locus YOR184W, strain ser1, stronger effect = lower value 0.983 | S. cerevisiae deletion strains, locus YOR231W, strain MKK1, stronger effect = lower value 0.963 | S. cerevisiae deletion strains, locus YOR265W, strain rbl2, stronger effect = lower value 1.02 | S. cerevisiae deletion strains, locus YOR270C, strain vph1, stronger effect = lower value 0.921 | S. cerevisiae deletion strains, locus YOR290C, strain snf2, stronger effect = lower value 1.01 | S. cerevisiae deletion strains, locus YOR316C, strain cot1, stronger effect = lower value 1 | S. cerevisiae deletion strains, locus YPL051W, strain arl3, stronger effect = lower value 1.02 | S. cerevisiae deletion strains, locus YPL055C, strain LGE1, stronger effect = lower value 1.01 | S. cerevisiae deletion strains, locus YPL078C, strain atp4, stronger effect = lower value 1.01 | S. cerevisiae deletion strains, locus YPL106C, strain sse1, stronger effect = lower value 1.1 | S. cerevisiae deletion strains, locus YPL240C, strain hsp82, stronger effect = lower value 1.01 | S. cerevisiae deletion strains, locus YPL241C, strain CIN2, stronger effect = lower value 1.01 | S. cerevisiae deletion strains, locus YPL256C, strain CLN2, stronger effect = lower value 0.975 | S. cerevisiae deletion strains, locus YPR119W, strain clb2, stronger effect = lower value 0.982 | S. cerevisiae deletion strains, locus YPR141C, strain kar3, stronger effect = lower value 0.989 | S. cerevisiae deletion strains, locus YPR163C, strain tif3, stronger effect = lower value 0.98 | S. cerevisiae deletion strains, locus YPR167C, strain met16, stronger effect = lower value 0.999 | S. cerevisiae deletion strains, strain wtn01, stronger effect = lower value 0.98 | S. cerevisiae strains, strain wild type, stronger effect = lower value 1.01
